This is part of a sample that, as a whole, favours compounds with a hit. Of some 83,000 tested, about 20% had one in any assay.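 Each cell line was grown in a 96-well plate and treated with one concentration of compound for 48 hours. Values below 10 were considered active.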 Values without a mark were called inactive. Active and inactive are the calls of the source.
System: CCRF-CEM leukemia
Assay: NCI-60 one-dose screen, 48 h (100 = growth as untreated, 0 = no growth, -100 = all killed)
Details: 10 µM unless noted
Method: Growth inhibition of the CCRF-CEM human tumor cell line is measured as a screen for anti-cancer activity. Cells are grown in 96 well plates and exposed to the test compound for 48 hours. Compounds are tested at a single concentration, which is 10^-5 M for most compounds. The reported endpoint is percent growth (GI% or GIPRCNT), where numbers from 0 - 100% represent growth inhibition, and numbers from -100% - 0 represent cell death. For example, a value of 40 represents 60% growth inhibition. A value of 0 means no net growth occurred over the course of the experiment. A value of -40 indicates 40% of cells at the beginning of the experiment died by the end of the experiment. A value of -100 means all cells are dead at the end of the experiment.
NCI-60 Human Tumor Cell Lines Screen was performed using the standard one-dose NCI protocol, which is described in more detail at https://dtp.cancer.gov/discovery_development/nci-60/default.htm.
Compounds with GIPRCNT values below 10 were considered active. Activity score was based on GIPRCNT using the following formula: […]
Score is 0 for GIPRCNT values of 100 or above, 50 for GIPRCNT values of 0, and 100 for GIPRCNT values of -100.

For `Cc1ccccc1-n1nnc(C(=O)Nc2ccc(-c3ccccc3)cn2)c1C`, which growth is on record?
The growth was 51.8% [50 µM].

Which growth does the source give for `Cc1nc(NN)c([N+](=O)[O-])c(NN)n1` here?
Its growth is -28.1% (active).

Which growth does the source give for `Clc1ccc2c(c1)C[C@H]1C[C@@H](c3cccs3)N2O1` here?
Its growth is 100%.

`COc1ccc(C(=O)C2=CC(=O)C(=O)C2)cc1OC` was tested. Which growth did it give?
Its growth is 95.3%.

Which growth does the source give for `Clc1nc(-c2ccccn2)nc2sc3c(c12)CCCCCC3` here?
Its growth is 72.4%.

Which growth does the source give for `COc1cc2cc(Oc3ccc(NC(=O)Nc4cccc(C(F)(F)F)c4)cc3)c(C)nc2cc1OCCN1CCCCC1` here?
Its growth is 1.49% (active).

`CCN1CCN(c2nc3ccccc3c3c(=O)c4cc(F)ccc4sc23)CC1` was tested. Which growth did it give?
Its growth is 68.5%.

Which growth does the source give for `COc1cc(C(F)(F)F)ccc1-c1cc(-c2ccc(F)cc2)n[nH]1` here?
Its growth is 89.8%.

Which growth does the source give for `Cc1ccc(S(=O)(=O)N2CCc3ccc(O)c4c3C2Cc2ccc3c(c2-4)OCO3)cc1` (stereo not given) here?
The growth was -11.9% (active).

`CN1CCc2c(c3ccccc3c3ccccc23)C1` was tested. Which growth did it give?
Its growth is -38.4% (active).

With `Cc1ccc(-c2nnc(COc3ccc(-c4nnc(N)s4)cc3)o2)cc1` as the compound, how does the growth read?
Its growth is 47.7%.

Which growth does the source give for `O=S(=O)(Nc1ncccn1)c1ccc(Nc2ccc3nnc(-c4ccncc4)n3n2)cc1` here?
Its growth is 94.3%.

For `OC[C@@H](O)[C@@H](O)CO`, which growth is on record?
The growth was 100%.

With `O=C1C(Cl)=C(NCCCN2CCOCC2)C(=O)c2ccccc21` as the compound, how does the growth read?
The growth was 90.9%.

With `CC[Si](CC)(CC)OC1[C@@H](O[Si](CC)(CC)CC)[C@@H](CNC(=O)NC)O[C@H]1n1cnc2c(NC(=O)Nc3ccccc3)ncnc21` (stereo not given in full) as the compound, how does the growth read?
The growth was 38.5%.

`COc1ccc(C2OCC(C)(C)CO2)cc1OC` was tested. Which growth did it give?
The growth was 94.3%.

`COc1ccc(NS(=O)(=O)c2ccc(-c3cnc(C4CC4)o3)cc2)cc1` was tested. Which growth did it give?
Its growth is 76.2%.

For `CC(C)(C)[Si](C)(C)OC1[C@@H](COC(=O)NC(=O)CCl)O[C@@H](n2cnc3c(N)ncnc32)[C@H]1O[Si](C)(C)C(C)(C)C` (stereo not given in full), which growth is on record?
The growth was -48.6% (active).

Which growth does the source give for `O=c1c2c(=NCCN3CCCC3)cc3c(=O)n(CCCN4CCOCC4)c(=O)c4c(-c5ccc(CN6CCCC6)cc5)cc(c(O)n1CCCN1CCOCC1)c2c4-3` here?
Its growth is -4.42% (active).

`CCCN1CCN(c2ccc3nc(-c4ccc5nc(-c6ccc(C(F)(F)F)cc6)[nH]c5c4)[nH]c3c2)CC1` was tested. Which growth did it give?
Its growth is -21.1% (active).

With `CC(=O)OC[C@H](O)[C@@]1(O)CC[C@H]2[C@@H]3CCC4=CC(=O)CC[C@]4(C)[C@H]3[C@@H](O)C[C@@]21C` as the compound, how does the growth read?
Its growth is 89.4%.

How did the growth turn out when `C=C(C)CCCC(C)CC#N` (stereo not given) was run?
Its growth is 96.1%.

How did the growth turn out when `Cc1cc(=O)oc2c1ccc1oc(C(=O)c3ccccc3)c(C)c12` was run?
Its growth is 69.1%.

`CS(=O)(=O)Nc1cccc(C(=O)NCc2ccc(N3CCOCC3)cc2)c1` was tested. Which growth did it give?
Its growth is 99.8%.

How did the growth turn out when `Cc1cc(C)c(S(=O)O)c(C)c1` was run?
Its growth is 94%.

Which growth does the source give for `Nc1nc2c(s1)CCc1c-2c(Br)n(Cc2ccccc2)c1Br` here?
The growth was 2.66% (active).

For `CN1CCN(CCCn2c3c(sc4ncccc43)c(=O)n3nnc(-c4ccccc4)c23)CC1`, which growth is on record?
The growth was -20.6% (active).

How did the growth turn out when `COc1ccc(-n2ncc3c4nc(OC)c(S(=O)(=O)c5ccccc5)cc4ccc32)cc1` was run?
Its growth is 103%.

With `COc1cc(NC(=O)COc2ccccc2)c(C(N)=O)cc1OC` as the compound, how does the growth read?
The growth was 6.33% (active).

`COc1ccccc1-n1c(SCc2cc(OC)c(OC)c(OC)c2)nc2ccc(Cl)cc2c1=O` was tested. Which growth did it give?
The growth was 2.88% (active).

With `Cc1c(C(=O)Nc2nc(-c3ccccc3)cs2)nnn1-c1ccccc1Br` as the compound, how does the growth read?
Its growth is 41.1% [50 µM].

How did the growth turn out when `Cc1ccc(N(CSc2ccc(Cl)cc2)CSc2ccc(Cl)cc2)cc1` was run?
Its growth is -7.51% (active).

Which growth does the source give for `COc1ccc(-c2c3c(N)c4c(nc3nc3c2c(C)nn3-c2ccccc2)CCCCC4)cc1` here?
Its growth is 48%.

Which growth does the source give for `Cc1nc(-c2ccccc2)cc2c(O)c(C(=O)N/N=C/Cc3ccccc3)[nH]c(=O)c12` here?
The growth was 92.4%.

Which growth does the source give for `COC(=O)c1c2c(c(C)[n+]([O-])c1C)C(=O)C(NCc1ccc(O)cc1)=CC2=O` here?
Its growth is 6.08% (active).

With `NC(=S)N/N=C1\c2ccccc2-c2c(F)c(F)c(F)c(F)c21` as the compound, how does the growth read?
The growth was -28.1% (active).

How did the growth turn out when `COc1cc(/C=C/C(=O)C(=Cc2ccc(F)c(F)c2)C(=O)/C=C/c2ccc(O)c(OC)c2)ccc1O` was run?
The growth was 9.98% (active).

For `O=S(=O)(/N=C1C=C/C(=N\S(=O)(=O)c2ccccc2)c2ccccc2\1)c1ccccc1`, which growth is on record?
Its growth is 71.7%.

Which growth does the source give for `C=CC(=O)N1CC2(CCC(n3nc(-c4ccc(Oc5ccccc5)cc4)c4c(N)ncnc43)CC2)C1` here?
The growth was -6.08% (active).

For `COc1cc(Cn2cc(F)c(=O)[nH]c2=O)cc(OC)c1`, which growth is on record?
The growth was 103% [50 µM].

From PubChem BioAssay (NCI)
